From PubChem BioAssay
Sampled rows, rich in hits. Any-hit rate of the full collection: about 3.9%.
USP2a block = USP2a (human) protease inhibition; O75604; USP2 core, Ub-CHOP2 coupled fluorogenic reporter, 485/531; Potency, µM (doses to about 38.3 µM), without a hit: at the highest dose activity change, negative = inhibition, usual class: inhibitors; actives 0.01% (n = 330,000); AID 463254;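 note: potency is the fitted concentration of half-maximal effect; plate controls were DMSO wells for no effect and full inhibition by NEM control for full effect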
Target sequence (O75604 whole entry, looked up): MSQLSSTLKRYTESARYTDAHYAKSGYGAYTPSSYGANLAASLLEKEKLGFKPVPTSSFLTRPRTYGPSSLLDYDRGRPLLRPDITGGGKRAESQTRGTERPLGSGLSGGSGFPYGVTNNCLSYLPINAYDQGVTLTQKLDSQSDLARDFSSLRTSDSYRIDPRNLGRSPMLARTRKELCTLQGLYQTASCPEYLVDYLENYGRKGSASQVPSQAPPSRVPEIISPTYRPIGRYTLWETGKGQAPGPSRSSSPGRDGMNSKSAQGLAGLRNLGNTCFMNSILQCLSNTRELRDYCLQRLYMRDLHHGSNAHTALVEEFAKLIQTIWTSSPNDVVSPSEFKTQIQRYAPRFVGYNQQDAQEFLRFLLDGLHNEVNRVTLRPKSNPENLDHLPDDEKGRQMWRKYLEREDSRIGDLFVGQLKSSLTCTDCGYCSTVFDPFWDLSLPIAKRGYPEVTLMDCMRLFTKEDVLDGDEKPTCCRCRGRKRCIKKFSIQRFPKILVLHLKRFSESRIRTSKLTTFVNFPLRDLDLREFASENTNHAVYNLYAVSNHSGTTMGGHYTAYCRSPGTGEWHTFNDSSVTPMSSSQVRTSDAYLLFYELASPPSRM
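USP2 core (10nM final) preincubated 30min RT with compound in 20mM Tris-HCl pH 8.0, 2mM CaCl2, 2mM beta-mercaptoethanol, 0.05% CHAPS; 25nM Ub-CHOP2 plus 25nM reporter substrate added, fluorescence (Ex485/Em531) read after 60min.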
D1 antagonist = antagonists of human D1 dopamine receptor. P21728. HEK293 TREx D1 cells, calcium flux, dopamine EC80; hits give low values. activity change, negative = inhibition, % at 10 µM. actives 3.2% (n = 360,000); in the data active = activity change below about -30%; note: % is set by controls: 0 for no effect and ±100 for the full control effect
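Kinetic fluorescence of a calcium dye serves as the read-out. D1-expressing Hek293 Trex cells, induced overnight at 30 C, are exposed to compound for 180 s before an EC80 dopamine addition, then read 180 s further.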
GALK inh = galactokinase (human) inhibition. Purified GALK, Kinase-Glo residual ATP luminescence. Potency, µM (top dose mostly 57.5 µM), inactives show top-dose activity change, negative = inhibition, usual class: inhibitors. actives 0.007% (n = 270,000); note: potency is the fitted concentration of half-maximal effect; % is set by controls: 0 for no effect and ±100 for the full control effect
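Luminescence from leftover ATP (Ultra-Glo luciferase/luciferin) served as read-out after a 1 h room-temperature reaction of 5 nM GALK with 35 uM ATP and 100 uM galactose.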
D1 ag = agonists of human D1 dopamine receptor. AID 504660. activation, % at 2 µM. actives 1% (n = 360,000). HEK293 T-REx D1 cells, calcium flux, agonist mode; in the data active = activation above about 30%; note: 0% is about no effect
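Agonism was scored from calcium flux recorded over 180 s (1 read/s) after pintool compound addition, following a 10-cycle baseline. Cells were inducible force-coupled HEK293 TREx D1, plated overnight at 30 C and loaded with no-wash calcium dye.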
D1 potentiator = potentiators of human D1 dopamine receptor; P21728; actives 0.036% (n = 360,000); HEK293 TREx D1 cells, calcium flux, dopamine EC20 potentiation; potentiation, % at 10 µM; in the data active = potentiation above about 30%; note: 0% is about no effect
Eya2 phos inh = inhibitors of human Eya2 phosphatase activity | O00167 | recombinant Eya2, OMFP fluorescence dephosphorylation (OMFP is methylfluorescein phosphate) | Potency, µM (highest dose often 76.9 µM), without a hit: at the top dose activity, negative = inhibition, usual class: inhibitors | actives 0.006% (n = 330,000) | AID 488837; note: potency is the fitted concentration of half-maximal effect; % is set by controls: 0 for no effect and ±100 for the full control effect
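Eya2 protein (added as 0.2 uM solution) was preincubated with compound for 10 min at ambient temperature in 50 mM HEPES pH 7.5, 50 mM NaCl, 5 uM MgCl2, 0.05% BSA, 1 mM DTT. OMFP (added at 50 uM) then reacted 10 min; fluorescence read at 485/525 nm.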
The depositor's hits bear a star; ? = inconclusive; / = no result shown; [ ] = another dose, or the depositor's remark. Unless noted, calls come from the whole dose curve; as a rule, active = well fitted inhibition curve with a large enough effect; inconclusive = small, poorly fitted or top-dose-only effect, or effect the other way; inactive = flat fitted curve, though single readings scatter.

SMILES	USP2a block	D1 antagonist	GALK inh	D1 ag	D1 potentiator	Eya2 phos inh
COc1ccccc1NC(=O)NCC(c1ccco1)N1CCCCC1 (stereo not drawn)	2%	-41*	2%	5	-4	1%
Cn1c(=O)oc2cc(S(=O)(=O)Nc3ccc(Cl)cc3)ccc21	0%	4	-2%	2	6	6%
O=C(COC(=O)/C=C/c1ccc(C(F)(F)F)cc1)NC1CC1	0%	-26	/	9	1	2%
Cc1cc(C2=NNC(=Nc3ccccc3)SC2)c(C)n1C	-1%	-32*	-2%	1	-4	-16%
COc1ccc(C(=O)NNC(=S)NC(=O)c2cccs2)cc1	4%	-8	-1%	13	-1	11%
COc1cc(NS(=O)(=O)c2ccc3c(c2)CC(C)N3C(=O)C2CCC2)cc(OC)c1OC (stereo not drawn)	/	6	/	-2	0	/
COc1ccc(CNc2ncnc3c2[nH]c2cc(OC)c(OC)cc23)cc1	-2%	10	-2%	1	-6	-13%
COc1ccc(NC(=O)C(CC(C)C)NC(=O)C2CCCCC2)cc1 (stereo not drawn)	/	4	/	2	0	/
Cc1ccc(Cn2cc(/C=C(/C#N)C(=O)Nc3cccc(Cl)c3)c3ccccc32)cc1	/	-8	/	4	-1	/
CCc1ccc(CNC(=O)c2sc3nc[nH]c(=O)c3c2C)cc1	/	8	/	0	-2	/
CCN(CCNC(=O)C1CCCN(Cc2nc(-c3ccc(OC)cc3)oc2C)C1)c1ccccc1 (stereo not drawn)	-19%	0	-1%	-1	4	-27%
N#Cc1c(NC(=O)CSc2nc3ccccc3s2)sc2c1CCCC2	0%	7	0%	6	-4	-6%
CC(=O)OC/C=C(\C)CCC=C(C)C	-3%	-2	/	5	4	-15%
CCc1ccc(NC(=O)CSc2c(C)cnc3c2c(=O)n(C)c(=O)n3C)cc1	/	/	/	-2	-1	/
Cc1ccc(Cl)cc1NC(=O)C1CCN(c2nnc(C)c3c(C)n(-c4ccccc4)nc23)CC1	/	6	/	0	0	/
CN(C)c1ccc(C(=O)/C=C/c2ccc(Br)cc2)cc1	0%	-33*	1%	5	-4	-2%
COc1ccc2c(c1)c1c(c(=O)n(CCc3ccccc3)c(=O)n1Cc1cccc(Cl)c1)n2C	/	-5	/	3	-1	/
COc1cc(CN(C(=O)c2ccccc2[N+](=O)[O-])c2ccccn2)cc(OC)c1OC	/	14	/	-2	0	/
O=[N+]([O-])c1ccc2nc(Cl)nc(-c3ccccc3)c2c1	2%	-34*	/	1	-1	-21%
O=S(=O)(c1ccc(Cl)cc1)c1nc(-c2cccc(Br)c2)oc1NCc1ccccc1	/	-12	/	4	0	/
CCCN(CC(=O)Nc1ccccc1C)C(=O)c1ccc(COc2ccccc2)cc1	-5%	-42*	-6%	11	-1	-11%
CC(=O)Nc1ccc(NC2=C(Cl)C(=O)c3ccccc3C2=O)cc1	0%	-58*	-2%	4	-10	8%
Clc1ccc(OCCOCCN2CCCCC2)c(Br)c1	-2%	-45*	-2%	20	-11	26%
c1ccc(Cn2nnnc2CN2CCOCC2)cc1	5%	-34*	-4%	4	-11	-8%
CN(C)c1ccc(/C=c2\sc3n(c2=O)CCCN=3)cc1	5%	3	3%	46*	-4	14%
COc1cc(/C=N/NC(=O)c2ccc(N)cc2)ccc1OC(=O)c1cccc(C)c1	1%	-41*	4%	4	2	-5%
CCOc1cc(C2c3c(n[nH]c3C)C(=O)N2c2ccc(C)cc2)ccc1O (stereo not drawn)	5%	-78*	-3%	1	-4	12%
